The text below walks through data of PubChem BioAssay (Tox21).

Results filed as inconclusive are left out. Entries that show only a call come without a potency. Calls of active or inactive are those of the source. Calls come from the whole dose curve; as a rule, active = well fitted inhibition curve with a large enough effect in the repeat runs; inconclusive = weak or mixed curves; inactive = no such curve, though single readings can be large or run the other way.
Potency is the fitted concentration of half-maximal effect.

For this experiment, the target named is Aromatase (Homo sapiens) (UniProt P11511). Nature of the experiment: qHTS assay to identify aromatase inhibitors (AID 743083). Note: nearly all actives have a fitted effect of over 55% in size. Particulars: MCF-7 aro ERE, testosterone-driven ERE luciferase, 24 h; series mostly up to 70.3 µM.
Chain of Aromatase (Homo sapiens) (P11511 whole entry, looked up): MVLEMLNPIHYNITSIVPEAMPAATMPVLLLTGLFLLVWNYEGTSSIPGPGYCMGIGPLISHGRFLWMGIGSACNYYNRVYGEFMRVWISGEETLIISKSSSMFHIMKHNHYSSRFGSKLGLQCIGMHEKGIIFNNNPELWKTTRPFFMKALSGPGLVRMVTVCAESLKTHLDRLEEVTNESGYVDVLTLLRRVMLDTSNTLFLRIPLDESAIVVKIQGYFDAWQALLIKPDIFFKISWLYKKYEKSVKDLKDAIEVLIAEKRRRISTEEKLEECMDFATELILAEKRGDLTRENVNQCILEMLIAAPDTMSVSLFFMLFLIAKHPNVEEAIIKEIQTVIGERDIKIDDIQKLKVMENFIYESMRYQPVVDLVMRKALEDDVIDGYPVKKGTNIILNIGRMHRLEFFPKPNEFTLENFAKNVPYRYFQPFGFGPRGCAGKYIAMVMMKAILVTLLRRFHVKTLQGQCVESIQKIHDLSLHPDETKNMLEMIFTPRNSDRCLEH
Consider `O=C1CCCCCCCCCCCC(=O)OCCO1`, for which the Potency was 48.6 µM (active).

For the molecule `CN(Cc1ccc(C(C)(C)C)cc1)Cc1cccc2ccccc12`, the Potency result was “inactive”.

For the molecule `Cc1cccc(C)c1NC(=O)CN(CC(=O)O)CC(=O)O`, the Potency result is “inactive”.

Take `O=[N+]([O-])c1cccc(S(=O)(=O)O)c1`: the Potency result was “inactive”.

For the molecule `CCCCCCCC/C=C\CCCCCCCC(=O)OCC`, the Potency result is “inactive”.

Turning to `OC(C#CCN1CCCC1)(c1ccccc1)c1ccccc1`, the Potency result is “inactive”.

As to `CCCCCCCCCCCCCCCCOS(=O)(=O)O`, the Potency entry is “inactive”.

As to `O=S(c1cc(Cl)cc(Cl)c1O)c1cc(Cl)cc(Cl)c1O`, the Potency entry was “inactive”.

On to `C=CC(=O)OCCOCCOC(=O)C=C`, for which the Potency is 13.7 µM (active).

Consider `Cc1oc(-c2ccccc2)nc1CCOc1cccc2c1ccn2CCC(=O)O`, for which the Potency result is “inactive”.

As to `C1CCCNCCC1`, the Potency result is “inactive”.

With `OC(CN1CCC(Cc2ccc(F)cc2)CC1)c1ccc(Cl)cc1` (configuration not stated), the Potency entry is “inactive”.

For the molecule `Nc1ncn([C@H]2C[C@H](O)[C@@H](CO)O2)c(=O)n1`, the Potency result is “inactive”.

As for `COc1cc(Cl)ccc1Oc1ccc(Cl)cc1Cl`, the Potency result is “inactive”.

With `COc1ccc(-c2nc3ccc(C4=NNC(=O)CC4C)cc3[nH]2)cc1` (configuration not stated), the Potency entry is “inactive”.

As for `COc1cc2c(cc1OC)C(C(C(=O)N(CCc1ccc(OC)c(OC)c1OC)CCc1ccc(OC)c(OC)c1OC)c1ccccc1)=NCC2` (configuration not stated), the Potency result was “inactive”.

As to `C[N+]1(CC2COC(c3ccccc3)(C3CCCCC3)O2)CCCCC1` (configuration not stated), the Potency result was “inactive”.

Regarding `O=C(CS)Nc1ccccc1`, the Potency entry is “inactive”.

Take `C=C1C(=C/C=C2\CCC[C@]3(C)[C@@H]([C@H](C)/C=C/[C@@H](O)C4CC4)CC[C@@H]23)C[C@@H](O)C[C@@H]1O`: the Potency result was “inactive”.

Turning to `CC[N+](C)(CC)CCOC(=O)C(O)(c1ccccc1)C1CCCCC1` (configuration not stated), the Potency result was “inactive”.

Take `O=[N+]([O-])c1ccc(NCCO)c(OCCO)c1`: the Potency was 17.2 µM (active).

For `CCCCC1=NC2(CCCC2)C(=O)N1Cc1ccc(-c2ccccc2-c2nn[nH]n2)cc1`, the Potency result was “inactive”.

Regarding `CC(C)OC(=O)C(C)N(C(=O)c1ccccc1)c1ccc(F)c(Cl)c1` (configuration not stated), the Potency entry was “inactive”.

Regarding `CC[N+]1(CC)CCC(=C(c2ccccc2)c2ccccc2)C1C` (configuration not stated), the Potency entry is “inactive”.

Turning to `Clc1ccc(Cn2c(CN3CCCC3)nc3ccccc32)cc1`, the Potency entry was “inactive”.

Turning to `S=C([S-])NCCNC(=S)[S-].[Mn+2]`, the Potency entry is “inactive”.

For the molecule `O=C(Nc1ccc(S(=O)(=O)N2CCOCC2)cc1)c1cc(Cl)ccc1NS(=O)(=O)c1ccc(Cl)s1`, the Potency entry is “inactive”.
